# Screening results from PubChem.
# This is a sample that favours compounds with a hit; in the whole collection about 22% have one here.
# Pf growth 96h = inhibits malaria parasite growth, 96 h; P. falciparum luciferase reporter growth, 96 h; Potency, µM (doses to about 28.7 µM), hits mostly inhibitors; hit rate 6.9% among 320,000
#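 Erythrocytes infected with luciferase-expressing P. falciparum were dispensed at 2% hematocrit and 0.05% parasitemia (final), then incubated with compounds 96 hours at 37 C in 5% CO2. Luminescence after detection reagent addition reported growth.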
# Pf growth 48h = inhibits P. falciparum growth in the first generation, 48 h; P. falciparum luciferase growth in erythrocytes, 48 h; Potency, µM (doses to about 28.7 µM), actives largely listed as inhibitors; hit rate 5.9% among 310,000
#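 First compound was added to culture medium, then infected red cells at 0.1% parasitemia and 2% hematocrit (final). After incubation at 37 C under 5% CO2, luciferase detection reagent was dispensed and light output recorded.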
# Cycloheximide cs = affects cycloheximide protein synthesis inhibition readout, counter-screen; cell reporter, cycloheximide protein synthesis inhibition counterscreen; max response, %; hit rate 12% among 300,000; AID 2314; in the data active = max response mostly above about 13%, no sharp cut-off; inactive = mostly below about 14%; note: read at 38.3 µM for the half of the compounds with a filed dose
# LmPK inh = blocks Leishmania mexicana pyruvate kinase activity. Q27686. purified LmPK, Kinase-Glo ATP luminescence, 1 h. Potency, µM (doses to about 57.5 µM), hits mostly inhibitors. hit rate 0.37% among 290,000. AID 1721
# Target sequence (Q27686 whole entry, looked up): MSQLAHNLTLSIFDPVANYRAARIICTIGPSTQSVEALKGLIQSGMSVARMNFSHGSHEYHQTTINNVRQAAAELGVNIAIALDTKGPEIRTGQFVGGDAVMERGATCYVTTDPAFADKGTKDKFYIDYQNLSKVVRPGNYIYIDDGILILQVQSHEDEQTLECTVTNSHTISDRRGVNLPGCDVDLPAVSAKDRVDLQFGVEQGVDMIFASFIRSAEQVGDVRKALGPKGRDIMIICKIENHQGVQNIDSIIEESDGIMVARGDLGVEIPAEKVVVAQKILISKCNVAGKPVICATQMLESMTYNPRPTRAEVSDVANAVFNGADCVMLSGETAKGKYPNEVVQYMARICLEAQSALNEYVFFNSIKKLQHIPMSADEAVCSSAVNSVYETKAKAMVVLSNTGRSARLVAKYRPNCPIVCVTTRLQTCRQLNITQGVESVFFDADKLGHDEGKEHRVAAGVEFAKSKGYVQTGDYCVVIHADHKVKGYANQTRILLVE
#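 ATP generated from ADP (0.1 mM) and PEP (0.5 mM) by 0.1 nM LmPK over 1 h at room temperature (pH 7.2 imidazole buffer) was detected by coupled luciferase luminescence. Values were normalized to uninhibited and no-enzyme wells.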
# Shiga toxin inh = blocks Shiga toxin action in Vero cells; inhibition, % at 38.7 µM; hit rate 9.2% among 290,000; Vero cells, Shiga toxin protein synthesis inhibition reporter; in the data active = inhibition mostly above about 28%, no sharp cut-off; inactive = mostly below about 43%
# Hits are given with their value; - = inactive; ? = inconclusive; . = not tested or not shown; [ ] = remark or other dose. Unless noted, calls come from the whole dose curve; as a rule, active = well fitted inhibition curve with a large enough effect; inconclusive = small, poorly fitted or top-dose-only effect, or another doubt; inactive = no such curve, though single readings can be large or run the other way.
SMILES,Pf growth 96h,Pf growth 48h,Cycloheximide cs,LmPK inh,Shiga toxin inh
Cc1cc(-c2nc3ncccc3o2)ccc1NC(=S)NC(=O)C(C)C,-,-,-,-,-
O=C(Nc1ccc2c(c1)OCO2)C1CC(c2ccc(Cl)cc2)=NO1 (stereo not drawn),-,-,-,-,-
O=c1[nH]c2ccccc2nc1/C=C/c1ccc(Cl)cc1,-,-,37,-,69
COc1cccc(Nc2nc(-c3ccccc3)nc3ccccc23)c1,-,-,-,-,-
COc1ccc(-c2cc([N+](=O)[O-])ccc2OCC(=O)N(C)CC(=O)Nc2ccc(C)cc2)cc1,9.3µM,6.6µM,.,.,.
Nc1ccccc1Nc1cc(-c2ccccc2)[nH]n1,?,?,29,-,55
O=C(Nc1c2c(nn1-c1ccc(F)cc1)CS(=O)(=O)C2)c1ccc2c(c1)OCO2,?,-,-,-,-
CC(Cc1c[nH]c2ccccc12)C(=O)NCc1ccco1 (stereo not drawn),-,.,-,-,-
CCOc1ccccc1OCC(=O)Nc1ccc(OC)c(S(=O)(=O)N2CCCCC2)c1,11.7µM,?,.,.,.
COc1cc(O)sc1C=Nc1ccc(Cl)cc1,?,-,31,-,42
CCC(=O)Nc1cccc(-c2cn3cccc(C)c3n2)c1,-,-,39,-,54
COc1ccc(Cl)cc1S(=O)(=O)NC(C)C(=O)NCc1ccc2c(c1)OCO2 (stereo not drawn),-,-,-,-,-
Cc1ccc(NC(=O)COc2ccccc2C(N)=O)cc1S(=O)(=O)N1CCCCCC1,4.65µM,?,.,.,.
O=c1cc(O)c2c(=O)n(-c3ccccc3)c3ccccc3c2o1,12µM,-,-,-,-
COc1cc(/C=C/C(=O)NCc2ccccn2)cc(OC)c1OC,-,-,-,-,-
COc1cc(NC(=O)c2ccccc2)c(OC)cc1NC(=O)Cc1ccc(C)cc1,?,-,-,-,-
COc1cc(C(C)=O)ccc1Oc1ccc(S(=O)(=O)N2CCOCC2)cn1,-,-,.,.,.
COc1ccc(Cc2nc(-c3ccc(NC(=O)c4cccnc4)cc3)no2)cc1,-,5.22µM,-,-,-
CCc1ccc(NC(=O)C2(C)Cc3ccccc3C(=O)O2)cc1 (stereo not drawn),?,-,26,-,41
O=C(Nc1cccnc1)c1ccc([N+](=O)[O-])s1,?,5.2µM,.,.,.
COc1cccc(OCCNc2cc(Cl)ccc2[N+](=O)[O-])c1,?,?,42,-,73
CCOc1ccc(NC(=O)CC2C(=O)N(c3ccc(OC)cc3)C(=S)N2Cc2ccccn2)cc1 (stereo not drawn),?,?,-,-,-
COc1cc(OC)cc(C(=O)N[C@H](C(=O)OCC(=O)Nc2cccnc2Cl)C(C)C)c1,-,-,.,.,.
CCOC(=O)c1c(NC(=O)C2CC2)sc2c1CC(C)(C)OC2,-,12µM,-,-,-
CCC(=O)Nc1cccc(-c2cn3ccccc3n2)c1,12µM,-,18,-,45
SMILES,Pf growth 96h,Pf growth 48h,Cycloheximide cs,LmPK inh,Shiga toxin inh
COC(=O)C1=C(C)NC(=S)NC1c1ccc(-c2cc(Cl)ccc2Cl)o1 (stereo not drawn),?,11.7µM,-,-,-
Cn1nc(C(=O)Nc2ccc(S(=O)(=O)N3CCOCC3)cc2)c2ccccc2c1=O,?,-,-,-,-
CC(C)C(C)NC(=O)CN1C(=O)NC2(CCCc3ccccc32)C1=O (stereo not drawn),-,-,-,-,-
c1ccc(C2CCC3(CC2)Oc2ccccc2C2CC(c4cccnc4)=NN23)cc1 (stereo not drawn),-,-,27,-,40
CC1=CC[C@@]23CCCN2C(=O)CCC[C@H]3C1,.,.,-,.,-
CCc1nc(Nc2ccc(F)cc2)c2oc3ccccc3c2n1,?,?,36,-,-
O=Nc1c(O)n(Cc2ccc(Cl)cc2Cl)c2ccccc12,8.3µM,?,-,-,-
Cc1nnc(SCC(=O)N(C)CC(=O)Nc2ccc(F)cc2)n1Cc1ccccc1,-,9.3µM,-,-,-
COc1ccc(/C=C2\SC(=S)N(CCC(=O)Nc3ccccc3C(=O)O)C2=O)cc1,-,.,-,-,-
CC(=O)N1CCCc2cc(S(=O)(=O)N3CCCC(C(=O)Nc4cccc(C)c4)C3)ccc21 (stereo not drawn),-,-,-,-,-
O=C(OCC(=O)N(C1CCCCC1)C1CCCCC1)c1ccccc1O,?,?,-,-,-
CC(C(=O)Nc1ccccc1-c1ccccc1)N1CCN(Cc2ccccc2)CC1 (stereo not drawn),?,13.1µM,-,-,-
COCC(C)NC(=O)c1ccccc1OC(C)=O (stereo not drawn),.,-,-,-,-
CCc1cc(C(=O)NCC(C)(C)N2CCOCC2)sc1C,-,-,.,.,.
CCOC(=O)C1=NNC(C(=O)c2ccc(C)cc2)C1c1ccc(OC)cc1 (stereo not drawn),.,12µM,-,-,-
COc1cccc(/C=N/N2CCN(Cc3ccccc3)CC2)c1O,7.38µM,-,24.4,-,-
O=C(C1CCCN(S(=O)(=O)c2ccccc2)C1)N1CCN(c2ccccc2)CC1 (stereo not drawn),-,?,-,-,-
Cc1cccc(OCCCN2CCOCC2)c1,-,-,-,-,-
CC(C)c1ccc2nc3sc(C(=O)N4CCc5ccccc5C4)c(N)c3cc2c1,-,-,24,-,-
COc1cc(CN2CCNC(=O)C2CC(=O)O)cc(OC)c1 (stereo not drawn),-,-,-,-,-
CCN(CC)CCOC(=O)c1ccc(NC(=O)CCCN2C(=O)S/C(=C/c3ccc(OC)cc3)C2=S)cc1,-,2.6µM,-,-,-
CCCCn1c(Cn2nc(C(=O)O)c3ccccc3c2=O)nc2cc(S(N)(=O)=O)ccc21,-,-,-,-,-
CCn1c(N2CCN(S(=O)(=O)c3ccccc3)CC2)nc2ccccc21,?,-,-,-,-
CN1CC(=O)Nc2ccccc2C1=O,-,-,-,-,-
CCOc1ccc(CC(=O)Nc2sc(Cc3ccccc3)c(C)c2C(N)=O)cc1OCC,9.3µM,?,-,-,-
SMILES,Pf growth 96h,Pf growth 48h,Cycloheximide cs,LmPK inh,Shiga toxin inh
CCOC(=O)c1ccc(NC(=O)/C=C/c2cccs2)cc1,?,?,46,-,109
C/C(=N\NC(=O)COc1ccc(C(C)(C)C)cc1)c1ccc(-n2ccnc2)cc1,10µM,-,31,-,-
CN(C)c1ccc(NC(=O)Cn2cc3c(n2)CCCC3)cc1,?,?,55.7,-,72.1
CCOc1ccc(C(=O)NCC2CCCO2)cc1 (stereo not drawn),.,-,38,-,117
O=C(CN1C(=O)c2ccc([N+](=O)[O-])cc2C1=O)Nc1cc(S(=O)(=O)N2CCOCC2)ccc1Cl,-,-,.,.,.
Cc1c[nH]c2ccccc12,-,-,.,.,.
Cc1ccnc(NC(=O)CNC(=O)c2ccc3ccccc3c2)c1,-,-,.,.,.
COc1ccc(C2CC(c3cccs3)n3nc(N)nc3N2)cc1 (stereo not drawn),?,-,7.4,-,23
COc1ccc(-c2c(-c3cc(OC)cc(OC)c3)n(C)c3ccc(-c4ccc5[nH]ccc5c4)cc23)cc1,?,-,.,.,.
